Experiment [1] has as its target Progesterone receptor (Homo sapiens) (UniProt P06401). Description: qHTS assay to identify small molecule agonists of the progesterone receptor (PR) signaling pathway (AID 1346784; calls by dose curve; further: nearly all actives have a fitted effect of over 30% in size). Summed up: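 Compounds were tested for PR agonism in HEK 293T cells bearing a beta-lactamase gene under UAS control. Treatment lasted 16 hr at 37C; signal came from fluorescence of a FRET substrate.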
Background: qHTS replaces the single test concentration by a dilution series.

Experiment [2] shares this target. Description: qHTS assay to identify small molecule antagonists of the progesterone receptor (PR) signaling pathway (AID 1346795; active means well fitted inhibition curve with a large enough effect in the signal ratio in the repeat runs, not every such curve was filed as active; the % refers to the signal ratio; further: potency means the concentration at half of the fitted maximal effect). Summed up: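 In HEK293T cells bearing the PR-UAS-bla reporter, compound effects on promegestone-driven (1 nM) beta-lactamase expression are assessed after 16 hr using a fluorescent FRET substrate incubated 2 hr at room temperature.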

Experiment [3] in a line: qHTS assay to identify small molecule antagonists of the progesterone receptor (PR) signaling pathway - cell viability counter screen (AID 1346798). Further: nearly all actives have a fitted effect of over 50% in size. Further: potency means the concentration at half of the fitted maximal effect. The gist of the method:
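Following a 4 hr attachment, PR-UAS-bla HEK293T cells in charcoal-stripped FBS medium were exposed to compounds with R5020 for 16 hr; CellTiter-Glo was added and luminescence read after 30 min at room temperature.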

Experiment [4] in a line: qHTS assay to identify small molecule agonists of the progesterone receptor (PR) signaling pathway - cell viability counter screen (AID 1346799; calls by dose curve; further: nearly all actives have a fitted effect of over 45% in size; further: potency means the concentration at half of the fitted maximal effect). Summed up:
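Here, 3,000 PR-UAS-bla HEK293T cells per well were treated with compounds for 16 hr after a 6 hr preincubation at 37C and 5% CO2; cell viability is the CellTiter-Glo luminescence signal.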

A short description of experiment [5]: qHTS assay to identify small molecule antagonists of the TGF-beta/Smad signaling pathway - cell viability counter screen (AID 1346824). Further: nearly all actives have a fitted effect of over 50% in size. Summed up:
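Cytotoxicity counter-screen run in the same wells as the beta-lactamase Smad reporter read: CellTiter-Glo luminescence after 30 min at room temperature. HEK 293T SBE-bla cells had 5 hr compound exposure at 37 C with TGF-beta1 (0.25 ng/mL stock).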

A short description of experiment [6]: qHTS assay to identify small molecule agonists of the TGF-beta/Smad signaling pathway - cell viability counter screen (AID 1346829). Further: top concentration of the series differs between compounds; nearly all actives have a fitted effect of over 45% in size. Summed up: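 Luminescence from CellTiter-Glo, read after a 30 min room-temperature incubation, gives cell viability of SBE-bla HEK 293T cells treated 5 hr with compounds at 37 C.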
A short description of experiment [7]: qHTS assay to identify small molecule agonists of the TGF-beta/Smad signaling pathway (AID 1346859; active means well fitted activation curve with a large enough effect in the signal ratio in the repeat runs, not every such curve was filed as active; the % refers to the signal ratio; further: series mostly up to about 77 µM). Summed up: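 Each well held 4,000 SBE-bla HEK 293T cells incubated overnight before compound addition; 5 hr later the cleavable FRET substrate went on for 2 hr at room temperature, and fluorescence was read at two emissions.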
For experiment [8], the target named is Thyrotropin-releasing hormone receptor (Homo sapiens) (UniProt P34981). Description: qHTS assay to identify small molecule antagonists of the thyrotropin-releasing hormone receptor (TRHR) signaling pathway (AID 1346877; active means well fitted inhibition curve with a large enough effect in the repeat runs, not every such curve was filed as active; further: series mostly up to about 51 µM). The gist of the method: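 HEK293/TRHR cells, 18 h, 37 °C; Ca2+ dye 2 h; cpd 5 min RT; TRH 1 nM final; fluorescence read 3 min, 1 s intervals; 15 concs, triplicate.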
Thyrotropin-releasing hormone receptor (Homo sapiens), sequence (P34981 whole entry, looked up): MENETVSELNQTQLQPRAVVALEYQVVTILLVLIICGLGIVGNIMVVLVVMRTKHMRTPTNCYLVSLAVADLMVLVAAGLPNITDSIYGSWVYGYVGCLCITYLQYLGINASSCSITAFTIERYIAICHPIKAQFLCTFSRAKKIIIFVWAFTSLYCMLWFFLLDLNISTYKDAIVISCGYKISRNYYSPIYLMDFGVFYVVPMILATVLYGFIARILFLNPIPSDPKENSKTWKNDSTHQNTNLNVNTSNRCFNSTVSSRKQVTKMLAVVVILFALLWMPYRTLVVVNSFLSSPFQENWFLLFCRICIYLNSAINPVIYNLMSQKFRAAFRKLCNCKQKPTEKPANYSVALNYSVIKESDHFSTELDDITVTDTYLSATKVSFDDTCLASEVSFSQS

Experiment [9] shares this target. Description: qHTS assay to identify small molecule agonists of the thyrotropin-releasing hormone receptor (TRHR) signaling pathway (AID 1346891; calls by dose curve; further: series mostly up to about 58 µM). The gist of the method: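 Screening of agonists relied on calcium signalling in HEK293 cells expressing human TRHR: dye loading 2 h at 37 °C preceded compound addition and a 3-min fluorescence time course.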
A short description of experiment [10]: Human pregnane X receptor (PXR) small molecule agonists, qHTS cell viability counter screen (AID 1346977). Further: nearly all actives have a fitted effect of over 50% in size. Further: potency means the concentration at half of the fitted maximal effect. The gist of the method: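 Tox21 qHTS format; PXR-Luc HepG2, 2,000/well, charcoal-stripped FBS 5%. Cpd exposure 24hr. Read: CellTiter-Fluor fluorescence, multiplexed with luciferase.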
Experiment [11] is described as follows: Caspase-3/7 induction in HepG2 cells by small molecules, qHTS assay (AID 1346978). Further: nearly all actives have a fitted effect of over 15% in size. Further: potency means the concentration at half of the fitted maximal effect. The gist of the method:
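Caspase-3/7 induction was measured by Caspase-Glo 3/7 luminescence (30 min, room temperature) after a 17 hr compound exposure of wild-type HepG2 cells seeded at 2,000 per well and pre-incubated 5 hr.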

The nature of experiment [12]: Caspase-3/7 induction in CHO-K1 cells by small molecules, qHTS assay (AID 1346980). Further: nearly all actives have a fitted effect of over 15% in size. Summed up:
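Luminescent Caspase-Glo 3/7 read (30min, room temperature) quantified apoptosis induction. Cells were wild-type CHO-K1, treated with compound for 17hr at 37 C and 5% CO2.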

Experiment [13] in a line: Caspase-3/7 induction in HepG2 cells by small molecules, qHTS cell viability counter screen (AID 1346981). Further: nearly all actives have a fitted effect of over 30% in size. Further: potency means the concentration at half of the fitted maximal effect. Summed up:
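Fluorescence read-out of live-cell protease activity (CellTiter-Fluor) after 1 hr with reagent. This was measured in the same wells as the caspase-3/7 luminescence, on HepG2 cells exposed to DMSO-dissolved compounds for 16 hr at 37 C.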

The target of experiment [14] is Nuclear receptor subfamily 1 group I member 2 (Homo sapiens) (UniProt O75469). Description: Human pregnane X receptor (PXR) small molecule agonists, qHTS assay (AID 1346982). Further: nearly all actives have a fitted effect of over 35% in size. The gist of the method:
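HepG2 PXR-Luc reporter line, 5% charcoal-stripped FBS; 5 hr pre-incubation, compound (DMSO) 24 hr at 37 C/5% CO2; ONE-Glo 30 min RT; luminescence read-out.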

Experiment [15] shares this target. Description: CYP3A4 induction through human pregnane X receptor (PXR) by small molecules, qHTS assay (AID 1346984). Further: nearly all actives have a fitted effect of over 40% in size. Summed up: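 HepG2-derived DPX-2 line carrying PXR plus a CYP3A4-promoter luciferase reporter; cells plated 5 hr, compound-exposed 24 hr at 37C. CYP3A4 activity probed with 3uM (final) Luciferin-IPA for 3hr, then luciferase read after One-Glo.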

The target is the same in experiment [16]. Description: Human pregnane X receptor (PXR) activation by small molecules, qHTS assay (AID 1346985). Further: nearly all actives have a fitted effect of over 40% in size. Summed up:
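DPX-2 cells (HepG2 co-transfected with a PXR response element and a CYP3A4-promoter luciferase construct) were seeded at 2,000 per well, rested 5 hr at 37C, then exposed to DMSO-dissolved compounds for 24 hr. Activation was read as luciferase luminescence.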

Experiment [17] addresses Cytochrome P450 2D6 (Homo sapiens) (UniProt P10635). Description: Cytochrome P450 Family 2 Subfamily D Member 6 (CYP2D6) small molecule antagonists: luciferase reporter qHTS assay (AID 1671196). Further: nearly all actives have a fitted effect of over 50% in size. Further: potency means the concentration at half of the fitted maximal effect. The gist of the method: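 Luminogenic proluciferin substrate, CYP2D6 enzyme; 10 min RT preincubation with compound, NADPH regeneration system added, 1 h RT. Stop/detection reagent, 20 min RT, luminescence read (RLU). Signal proportional to CYP activity.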

Experiment [18] is described as follows: Caspase-3/7 induction in CHO-K1 cells by small molecules, qHTS cell viability counter screen (AID 1346979). Further: nearly all actives have a fitted effect of over 35% in size. Further: potency means the concentration at half of the fitted maximal effect. Summed up:
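CellTiter-Fluor viability check, qHTS format: wild-type CHO-K1, 16hr compound treatment, 1hr reagent incubation, fluorescence read.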

A short description of experiment [19]: qHTS assay to identify small molecule agonists of the estrogen receptor alpha (ER-alpha) signaling pathway in the presence of an antagonist - cell viability counter screen (AID 1259386). Further: series mostly up to about 92 µM; nearly all actives have a fitted effect of over 30% in size. Summed up: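 Read-out: CellTiter-Fluor fluorescence after 1hr reagent incubation, measured in the same wells as the luciferase readout. VM7Luc4E2 cells were exposed to 15 compound concentrations with 10.0nM ICI-182,780 for 22hr at 37C.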

Experiment [20] concerns the target Nuclear receptor subfamily 1 group I member 2 (Rattus norvegicus) (UniProt Q9R1A7). Description: Rat pregnane X receptor (rPXR) activation by small molecules, qHTS assay (AID 1346983). Further: nearly all actives have a fitted effect of over 20% in size. To be noted: rPXR luciferase reporter cells, One-Glo luminescence, 24 h; max activation: hits give high values. Summed up:
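Luminescent readout (One-Glo luciferase, 30 min room temperature) followed 24 hr compound treatment at 37 C of rPXR cells plated 2,000 per well and preincubated 5hr; qHTS format with compounds delivered in DMSO.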

The structures appear in SMILES notation. Values without a mark were called inactive. Inconclusive results are not listed. The source made the active and inactive calls. Unless noted, the call rests on the fitted dose curve; in most records, active means well fitted curve in the direction sought with a large enough effect in the repeat runs; inconclusive means weak or mixed curves; inactive means no such curve, though single readings can be large; an effect the other way counts as inactive or inconclusive.

Drawing on PubChem BioAssay (Tox21), this text covers Potency, outcome and max activation for eight compounds.
On the % scale 0 is the no-effect control and ±100 the full control effect.

Progesterone receptor (Homo sapiens), sequence (P06401 whole entry, looked up): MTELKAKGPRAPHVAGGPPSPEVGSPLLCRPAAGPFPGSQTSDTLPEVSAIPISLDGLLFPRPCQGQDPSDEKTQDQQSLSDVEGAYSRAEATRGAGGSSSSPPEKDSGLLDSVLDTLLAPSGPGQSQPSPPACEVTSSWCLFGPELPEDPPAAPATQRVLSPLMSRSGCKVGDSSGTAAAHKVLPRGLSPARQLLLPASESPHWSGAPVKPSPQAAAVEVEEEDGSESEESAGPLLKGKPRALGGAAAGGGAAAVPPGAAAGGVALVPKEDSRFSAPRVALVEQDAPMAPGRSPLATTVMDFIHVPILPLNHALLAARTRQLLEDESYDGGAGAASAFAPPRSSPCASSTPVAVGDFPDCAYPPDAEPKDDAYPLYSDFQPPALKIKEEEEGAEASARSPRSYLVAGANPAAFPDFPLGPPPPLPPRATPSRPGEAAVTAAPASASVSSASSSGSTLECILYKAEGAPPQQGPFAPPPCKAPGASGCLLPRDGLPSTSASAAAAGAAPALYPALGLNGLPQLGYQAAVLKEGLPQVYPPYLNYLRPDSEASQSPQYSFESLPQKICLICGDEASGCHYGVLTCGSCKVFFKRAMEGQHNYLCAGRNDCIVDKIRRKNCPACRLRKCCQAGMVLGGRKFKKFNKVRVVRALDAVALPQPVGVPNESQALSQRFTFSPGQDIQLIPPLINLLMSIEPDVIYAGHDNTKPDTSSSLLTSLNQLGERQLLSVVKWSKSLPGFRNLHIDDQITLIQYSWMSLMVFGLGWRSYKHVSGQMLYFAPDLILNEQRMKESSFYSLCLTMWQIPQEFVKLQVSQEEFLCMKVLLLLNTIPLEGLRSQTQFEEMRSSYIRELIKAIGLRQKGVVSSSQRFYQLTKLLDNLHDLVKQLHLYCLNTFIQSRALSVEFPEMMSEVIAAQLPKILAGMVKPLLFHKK
Cytochrome P450 2D6 (Homo sapiens), sequence (P10635 whole entry, looked up): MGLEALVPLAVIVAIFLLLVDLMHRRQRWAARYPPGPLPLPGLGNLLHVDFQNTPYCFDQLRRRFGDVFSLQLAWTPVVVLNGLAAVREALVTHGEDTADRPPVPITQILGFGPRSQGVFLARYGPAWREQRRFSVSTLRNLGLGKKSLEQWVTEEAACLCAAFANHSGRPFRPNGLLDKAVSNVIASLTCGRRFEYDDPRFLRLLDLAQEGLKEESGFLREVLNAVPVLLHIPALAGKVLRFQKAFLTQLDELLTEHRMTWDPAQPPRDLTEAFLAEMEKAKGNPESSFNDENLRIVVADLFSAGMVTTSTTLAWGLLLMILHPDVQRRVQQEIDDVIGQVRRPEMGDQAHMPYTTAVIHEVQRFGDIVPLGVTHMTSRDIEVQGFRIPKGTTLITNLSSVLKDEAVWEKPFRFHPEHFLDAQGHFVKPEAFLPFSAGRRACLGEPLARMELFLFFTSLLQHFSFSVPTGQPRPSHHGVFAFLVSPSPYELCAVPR
Nuclear receptor subfamily 1 group I member 2 (Homo sapiens), sequence (O75469 whole entry, looked up): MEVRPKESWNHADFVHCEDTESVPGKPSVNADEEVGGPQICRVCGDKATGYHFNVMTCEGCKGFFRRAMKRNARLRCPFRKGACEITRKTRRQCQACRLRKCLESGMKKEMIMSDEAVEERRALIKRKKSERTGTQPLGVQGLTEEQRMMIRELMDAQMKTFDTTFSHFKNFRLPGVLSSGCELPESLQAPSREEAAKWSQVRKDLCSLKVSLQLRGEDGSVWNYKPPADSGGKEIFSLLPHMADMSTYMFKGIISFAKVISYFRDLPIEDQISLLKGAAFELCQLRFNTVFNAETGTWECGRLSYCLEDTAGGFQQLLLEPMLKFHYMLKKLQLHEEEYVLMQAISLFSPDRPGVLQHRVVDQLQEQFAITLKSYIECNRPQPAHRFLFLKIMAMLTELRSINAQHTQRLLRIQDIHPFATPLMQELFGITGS
Nuclear receptor subfamily 1 group I member 2 (Rattus norvegicus), sequence (Q9R1A7 whole entry, looked up): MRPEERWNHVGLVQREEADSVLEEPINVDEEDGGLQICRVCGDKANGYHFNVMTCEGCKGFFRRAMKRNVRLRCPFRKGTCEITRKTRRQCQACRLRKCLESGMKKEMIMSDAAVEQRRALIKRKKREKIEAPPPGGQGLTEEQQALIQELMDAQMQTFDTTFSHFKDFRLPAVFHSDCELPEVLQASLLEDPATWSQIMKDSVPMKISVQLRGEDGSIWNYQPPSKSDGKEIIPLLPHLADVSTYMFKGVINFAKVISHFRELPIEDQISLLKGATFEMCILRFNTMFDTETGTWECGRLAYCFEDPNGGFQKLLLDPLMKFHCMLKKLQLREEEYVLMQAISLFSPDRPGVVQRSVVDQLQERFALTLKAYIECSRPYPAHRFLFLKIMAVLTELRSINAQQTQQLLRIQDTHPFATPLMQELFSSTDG

On to `CN1C(C(=O)Nc2ccccn2)=C(O)c2sccc2S1(=O)=O`, for which the Potency entry in experiment [1], in experiment [2], in [3], in experiment [4], in experiment [5] and in experiment [6] was “inactive” each time. Moreover, the Potency result in [7], in experiment [9], in experiment [10], in experiment [11], in experiment [12] and in experiment [13] was “inactive” in each case. Moreover, the Potency result in [14], in experiment [15], in experiment [16] and in experiment [17] was “inactive” throughout. Also, the result in [8] was inactive.
Regarding `CCCCCCC(C)(C)C(=O)O`, the Potency entry in experiment [1], in [2], in experiment [3], in [4], in experiment [5] and in experiment [6] was “inactive” each time. The Potency entry in [7], in experiment [9], in [10], in experiment [11], in experiment [18] and in experiment [12] was “inactive” each time. Also, in experiment [17], the Potency result is “inactive”. Moreover, in experiment [8], the compound was classed as inactive.
For `C[C@]1(Cn2ccnn2)[C@H](C(=O)O)N2C(=O)C[C@H]2S1(=O)=O`, the Potency entry in experiment [19], in experiment [3], in experiment [4], in [5], in experiment [6] and in experiment [7] was “inactive” in each case. Also, the Potency entry in experiment [9], in experiment [10], in [11], in [18], in experiment [12] and in experiment [13] was “inactive” throughout. Moreover, the Potency entry in experiment [15], in experiment [16] and in experiment [17] was “inactive” in each case. Also, the compound was classed as inactive in [8].
`CC(C)=CCC/C(C)=C/CC/C(C)=C/CCC(=O)OC/C=C(\C)CCC=C(C)C`: the Potency entry in [1], in experiment [2], in experiment [3], in [4], in experiment [5] and in [6] was “inactive” each time. The Potency result in [7], in experiment [9], in experiment [10], in experiment [11], in experiment [12] and in experiment [13] was “inactive” in each case. Besides, the Potency result in experiment [17] was “inactive”. Further, the call in experiment [8] was inactive.
With `CC1(C)[C@H](C(=O)O)N2C(=O)C[C@H]2S1(=O)=O`, the Potency result in experiment [19], in experiment [3], in experiment [4], in experiment [5], in [6] and in experiment [7] was “inactive” in each case. In addition, the Potency result in [9], in [11], in [18] and in [17] was “inactive” throughout. In addition, in experiment [8], the outcome was inactive.
In the case of `C[C@@H]1CN(CCCn2c3ccccc3c3ccccc32)C[C@H](C)N1`, the Potency entry in experiment [1], in experiment [5], in [6], in experiment [9] and in experiment [14] was “inactive” throughout. The Potency is 29.8 µM (active) in experiment [2]; 11.9 µM (active) in experiment [3]; 11.9 µM (active) in experiment [4]; 29.8 µM (active) in [10]; 29.8 µM (active) in [18]; 29.8 µM (active) in experiment [13]. Also, the result in [8] was inactive. The max activation in experiment [20] is -9.24%.
On to `C[C@@H](O[C@H]1OCCN(Cc2n[nH]c(=O)[nH]2)[C@H]1c1ccc(F)cc1)c1cc(C(F)(F)F)cc(C(F)(F)F)c1`, for which the Potency result in experiment [19], in [5], in experiment [6], in [9] and in [12] was “inactive” in each case. In experiment [8], the compound was called inactive. The Potency in experiment [11] was 33.5 µM (active); in experiment [13], 29.8 µM (active); in experiment [17], 19.5 µM (active).
For the compound `Nc1cccc2c1CN(C1CCC(=O)NC1=O)C2=O` (centres undefined), the Potency entry in experiment [1], in [2], in [3], in experiment [4], in [5] and in experiment [6] was “inactive” each time. Further, the Potency result in [7], in [9], in [10], in experiment [11], in [12] and in experiment [13] was “inactive” throughout. Besides, the Potency result in experiment [14] and in experiment [16] was “inactive” in each case. The outcome in [8] was inactive.
